{
  "source": "PubChem BioAssay (Tox21)",
  "note": "Records with an inconclusive call do not appear. Values without a mark were called inactive. Calls of active or inactive are those of the source. The call rests on the fitted dose curve; in most records, active means well fitted cell-killing curve with a large enough effect in the repeat runs; inconclusive means weak or mixed curves, or effect the other way; inactive means no such curve, though single readings can be large or run the other way. On the % scale 0 is the no-effect control and ±100 the full control effect.",
  "data": [
    {"assay": "qHTS assay to identify small molecule antagonists of the sonic hedgehog signaling (Shh) pathway - cell viability counter screen (AID 1259367); further: nearly all actives have a fitted effect of over 55% in size", "details": "NIH/3T3 Gli1-Luc viability, CellTiter-Fluor, 24 h; series mostly up to 92.4 µM", "source_text": "National Center for Advancing Translational Sciences [NCATS]\nNIH Chemical Genomics Center [NCGC]\nU.S. Environmental Protection Agency [EPA]\nNational Institutes of Environmental Health Sciences [NIEHS]\nNational Toxicology Program [NTP]\nU.S. Food and Drug Administration [FDA]\nThe sonic hedgehog (Shh) pathway is essential for normal embryonic development. Dysregulation of the Shh pathway can cause severe developmental defects in organs. Therefore chemicals that interfere with the pathway are potential developmental toxicants. A cell line designated 3T3Gli1-Luc (DMB/OARSA/CFSAN/FDA, Laurel, MD), a NIH/3T3 derived clone containing stably integrated Gli1-Luc reporter is used to detect chemical interference of the Shh pathway, by changes in the expression of the firefly Luc gene under the control of the Gli1 transcriptional response element. This cell line was used to screen Tox21 libraries for identifying and prioritizing the potential developmental toxicants that interfere Shh pathway. Conditioned medium-stimulated mode was used to screen for chemicals inhibiting Shh signaling. The cytotoxicity of the compounds was tested in parallel by measuring the cell viability using CellTiter-Fluor assay system (Promega, Madison, WI) in the same wells.\nTox21 Assay Protocol Summary:\n3T3 Gli1-Luc cells were dispensed at 2,000 per well in 5uL of culture medium into white solid bottom 1536-well plates (Greiner Bio-One, Monroe, NC) using a Multidrop Combi (Thermo Scientific, Waltham, MA) dispenser. The assay plates were incubated at 37 C and 5% CO2 for 4hr, and then 23nL of compounds dissolved in DMSO and positive control were transferred using a Pintool station (Wako, San Diego, CA). The compound transfer was followed by the addition of 1ul conditioned medium or assay buffer using two separate tips of Flying Reagent Dispenser (FRD, Aurora Discovery, San Diego, CA). The assay plates were incubated at 37C and 5% CO2 for 24hr. For viability read, after 23hr of compound treatment, 1uL of CellTiter-Fluor reagent (Promega Corporation, Madison, WI) was added to each well of the assay plates using Flying Reagent Dispenser (FRD, Aurora Discovery, San Diego, CA) and incubated the assay plates at 37C for 1hr. The fluorescence signal was quantified using a ViewLux plate reader (Perkin Elmer, Shelton, CT).", "values": [
      {"compound": "NNC(=O)OCc1ccccc1", "outcome": "inactive"},
      {"compound": "N=C(N)N", "outcome": "inactive"},
      {"compound": "BrCCOc1ccccc1", "outcome": "inactive"},
      {"compound": "CCCCCCCC(=O)N(C)C", "outcome": "inactive"},
      {"compound": "CCN(CC)CC", "outcome": "inactive"},
      {"compound": "CCCCCCCOC(C)=O", "outcome": "inactive"},
      {"compound": "CC(O)CCCCn1c(=O)c2c(ncn2C)n(C)c1=O", "note": "(stereo not given)", "outcome": "inactive"},
      {"compound": "C/C(=N\\O)c1ccc(OCC(=O)N2CCCCC2)cc1", "outcome": "inactive"},
      {"compound": "CN1CCN(C(=O)C2CCCCC2)CC1", "outcome": "inactive"},
      {"compound": "COc1cc2nc(N3CCN(C(=O)C4CCCO4)CC3)nc(N)c2cc1OC", "note": "(stereo not given)", "outcome": "inactive"},
      {"compound": "CN(C)CCc1c[nH]c2ccc(C[C@H]3COC(=O)N3)cc12", "outcome": "inactive"},
      {"compound": "CC(=O)OC1CCC(C(C)(C)C)CC1", "note": "(stereo not given)", "outcome": "inactive"},
      {"compound": "C=COCCCCO", "outcome": "inactive"},
      {"compound": "CCCCCCCCCCCCCCCCN(C)C", "viability change, negative = cytotoxic": "2.16% [at 8.39 µM]"},
      {"compound": "CC(CC(=O)Cl)CC(C)(C)C", "note": "(stereo not given)", "outcome": "inactive"},
      {"compound": "C[C@]12C=CC(=O)C=C1[C@@H](F)C[C@@H]1[C@@H]2[C@@H](O)C[C@@]2(C)[C@H]1CC[C@]2(O)C(=O)CO", "outcome": "inactive"},
      {"compound": "CC(=O)c1ccc2ccc3ccccc3c2c1", "outcome": "inactive"},
      {"compound": "CCCc1ncc(C(=O)O)s1", "outcome": "inactive"},
      {"compound": "COC(=O)c1ccc(NC(C)=O)cc1OC", "outcome": "inactive"},
      {"compound": "COCc1nnc(-c2ccc[n+]([O-])c2)n1-c1c(Cl)c(Cl)cc2[nH]c(=O)c(=O)[nH]c12", "outcome": "inactive"},
      {"compound": "O=S(=O)(O)c1cc(I)c(O)c2ncccc12", "outcome": "inactive"},
      {"compound": "COc1ccc2cc(CCC(C)=O)ccc2c1", "outcome": "inactive"},
      {"compound": "CCCC[O][Al]([O]CCCC)[O]CCCC", "outcome": "inactive"},
      {"compound": "CC1=C(O)C(=O)CO1", "outcome": "inactive"},
      {"compound": "CC12CCCC=C1C(=O)OC2=O", "note": "(stereo not given)", "outcome": "inactive"},
      {"compound": "CCCCCCCCCCCBr", "outcome": "inactive"},
      {"compound": "CC(=O)SCC(CC(=O)c1ccc(C)cc1)C(=O)O", "note": "(stereo not given)", "outcome": "inactive"},
      {"compound": "CCO[Si](CC(C)C)(OCC)OCC", "outcome": "inactive"},
      {"compound": "O=P(O)(O)C(O)(Cc1cccnc1)P(=O)(O)O", "outcome": "inactive"},
      {"compound": "O=C(O)CCC(=O)Nc1ccc(S(=O)(=O)Nc2nccs2)cc1", "outcome": "inactive"},
      {"compound": "CCOC(=O)c1ccc(N(C)C)cc1", "outcome": "inactive"},
      {"compound": "O=C(O)Cc1ccccc1Oc1ccc(Cl)cc1Cl", "outcome": "inactive"},
      {"compound": "C=CCN1CCc2nc(N)sc2CC1", "outcome": "inactive"},
      {"compound": "CCCCCCC(=O)c1ccccc1", "outcome": "inactive"},
      {"compound": "O=C(O)Cc1c(Cl)ccc(Cl)c1Cl", "outcome": "inactive"},
      {"compound": "CC(C)(C)C(=O)CC(=O)C(C)(C)C", "outcome": "inactive"},
      {"compound": "CC(=O)Nc1ccc(S(=O)(=O)Nc2cc(C)on2)cc1", "outcome": "inactive"},
      {"compound": "CCCCCCCCCCCCCC(=O)OCC", "outcome": "inactive"},
      {"compound": "CN(C)CCc1c[nH]c2ccc(CS(=O)(=O)N3CCCC3)cc12", "outcome": "inactive"},
      {"compound": "C/C(Cl)=C/CCl", "outcome": "inactive"}
    ]}
  ]
}
